PubChem BioAssay
The source made the active and inactive calls. Unless noted, no rule for the calls is given here.

Assays:
[1] = system: Wnt5a (protein binding on small-molecule microarray); assay: small molecules binding Wnt5a protein – biophysical, small-molecule microarray, 635/667 nm fluorescence, primary screen (AID 1142); settings: 635 nm fluorescence, higher = more signal;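 also: fluorescence read at 667 nm with signal to noise per printed feature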
[2] = ATP-based viability of Huh7 replicon cells – cell-based, CellTiter-Glo luminescence, basal, 48 h, cytotoxicity control for HCV replication inhibitor project, primary screen (AID 1143); settings: higher = more signal, called active from +8 up or from −8 down;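 also: Huh7 hepatoma cells carrying a hepatitis C replication reporter with no stimulus; test concentration not given here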
[3] = Pseudomonas biofilm growth suppression – PAO1 strain, BacTiter-Glo luminescence, LB-PBS, primary screen (AID 1144); settings: P. aeruginosa PAO1 biofilm, 12 h, higher = more signal
[4] = basal CRE-LacZ reporter activity in PC12 – cell-based, unstimulated, primary screen (AID 1145); settings: no forskolin, luminescence, 4.5 h, higher = more signal, called active from +8 up or from −8 down
[5] = forskolin-driven CRE-LacZ activity in PC12 – cell-based, CRE-LacZ reporter, forskolin-stimulated, primary screen (AID 1146); settings: luminescence, 4.5 h, higher = more signal, called active from +8 up or from −8 down;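 also: PC12 cells with 6xCRE LacZ reporter stimulated by forskolin 10 µM; beta-galactosidase reporter signal reflecting CREB driven transcription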
[6] = molecular target: Streptavidin (Streptomyces avidinii) (UniProt P22629); assay: compounds binding control protein streptavidin – biophysical, small-molecule microarray, 635/667 nm fluorescence, artefact control for SMM compound annotation, primary screen (AID 1147); settings: higher = more signal;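 also: signal reflects streptavidin binding to arrayed compounds as a control protein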
[7] = probe aInhba binding on compound microarray – biochemical, small-molecule microarray, 635/667 nm fluorescence, primary screen (AID 1148); settings: higher = more signal;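 also: score merges 667nm spot fluorescence with signal-to-noise for antibody binding to printed compounds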
[8] = molecular target: Torsin-1A (Homo sapiens) (UniProt O14656); assay: TOR1A wild-type binding on microarray – cell lysate, small-molecule microarray, lysate, 635/667 nm, primary screen (AID 1149); settings: COS7 hTOR1A-WT lysate, 635 nm fluorescence, higher = more signal
[9] = molecular target: Torsin-1A (Homo sapiens) (UniProt O14656); assay: torsin A mutant lysate binding on microarrays – cell lysate, small-molecule microarray, COS7 lysate, 635/667 nm fluorescence, primary screen (AID 1150); settings: COS7 hTOR1A mutant lysate, 635 nm fluorescence, higher = more signal;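 also: score pools 667 nm emission and signal to noise measuring lysate protein binding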
[10] = system: Sonic hedgehog protein (Shh); assay: Sonic hedgehog microarray binding compounds – biochemical, small-molecule microarray, 635/667 nm fluorescence, primary screen (AID 1151); settings: 635 nm fluorescence, higher = more signal;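 also: Shh protein binding to compounds spotted on small-molecule microarray slides; score combines spot fluorescence intensity with signal-to-noise across triplicate slides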
[11] = optical density shifts of acrAB sulA E. coli – strain DRC41, OD650, 48 h, E. coli filamentation inducer project, primary screen (AID 1152); settings: higher = more signal, called active from +8 up or from −8 down;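 also: E. coli MC1000 strain DRC41 lacking acrAB efflux pump and sulA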
[12] = probe aLefty1 binding on compound microarray – biochemical, small-molecule microarray, 635/667 nm fluorescence, primary screen (AID 1153); settings: higher = more signal;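 also: score merges spot fluorescence with signal-to-noise ratio from the scanned slide images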
[13] = plasmodial surface anion channel blockers, osmotic lysis – cell-based, P. falciparum Indochina, OD700, 1 h, primary screen (AID 1154); settings: P. falciparum Indochina infected RBC osmotic lysis, higher = more signal, called active from +8 up or from −8 down
[14] = plasmodial surface anion channel blockers, osmotic lysis – cell-based, P. falciparum Indochina, OD700, 2 h, primary screen (AID 1155);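 also: lysis reports solute entry through the parasite surface anion channel PSAC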; settings: P. falciparum Indochina infected erythrocytes, higher = more signal, called active from +8 up or from −8 down
[15] = changes in parasitized red cell lysis, either direction – P. falciparum Indochina, OD700, 3 h, PSAC antagonist project, primary screen (AID 1156); settings: P. falciparum-infected erythrocytes, osmotic lysis, higher = more signal, called active from +8 up or from −8 down
[16] = plasmodial surface anion channel blockers, osmotic lysis – cell-based, P. falciparum Indochina, OD700, 18 h, primary screen (AID 1157); settings: P. falciparum Indochina infected erythrocytes, osmotic lysis OD700, 18 h; higher = more signal, called active from +8 up or from −8 down
[17] = S6 kinase pathway phospho-S6 level changes – cell-based, A549, cytoblot, luminescence, serum-stimulated, primary screen (AID 1158); settings: 5 h, higher = more signal;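 also: serum-stimulated A549 lung adenocarcinoma cells; signal is phosphorylated S6 detected by cytoblot immunostaining with HRP secondary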
[18] = molecular target: NADPH oxidase 2 (Homo sapiens) (UniProt P04839); assay: compounds shifting NOX2 Amplex Red fluorescence – cell-based, HEK293-NOX2, PMA-stimulated, NOX inhibitor project, primary screen (AID 1159); settings: 45 min, higher = more signal, called active from +8 up or from −8 down; also: test concentration not given here
[19] = molecular target: NADPH oxidase 4 (Homo sapiens) (UniProt Q9NPH5); assay: compounds shifting NOX4 Amplex Red fluorescence – cell-based, HEK293-NOX4, tetracycline-induced, NOX inhibitor project, primary screen (AID 1160); settings: HEK293-NOX4, Amplex Red H2O2 fluorescence, 45 min; higher = more signal, called active from +8 up or from −8 down
[20] = molecular target: NADPH oxidase 5 (Homo sapiens) (UniProt Q96PH1); assay: compounds shifting NOX5 Amplex Red fluorescence – cell-based, HEK293-NOX5, NOX inhibitor project, primary screen (AID 1161); settings: HEK293-NOX5, ionomycin, 45 min, higher = more signal
NADPH oxidase 5 (Homo sapiens), sequence (Q96PH1 whole entry, looked up): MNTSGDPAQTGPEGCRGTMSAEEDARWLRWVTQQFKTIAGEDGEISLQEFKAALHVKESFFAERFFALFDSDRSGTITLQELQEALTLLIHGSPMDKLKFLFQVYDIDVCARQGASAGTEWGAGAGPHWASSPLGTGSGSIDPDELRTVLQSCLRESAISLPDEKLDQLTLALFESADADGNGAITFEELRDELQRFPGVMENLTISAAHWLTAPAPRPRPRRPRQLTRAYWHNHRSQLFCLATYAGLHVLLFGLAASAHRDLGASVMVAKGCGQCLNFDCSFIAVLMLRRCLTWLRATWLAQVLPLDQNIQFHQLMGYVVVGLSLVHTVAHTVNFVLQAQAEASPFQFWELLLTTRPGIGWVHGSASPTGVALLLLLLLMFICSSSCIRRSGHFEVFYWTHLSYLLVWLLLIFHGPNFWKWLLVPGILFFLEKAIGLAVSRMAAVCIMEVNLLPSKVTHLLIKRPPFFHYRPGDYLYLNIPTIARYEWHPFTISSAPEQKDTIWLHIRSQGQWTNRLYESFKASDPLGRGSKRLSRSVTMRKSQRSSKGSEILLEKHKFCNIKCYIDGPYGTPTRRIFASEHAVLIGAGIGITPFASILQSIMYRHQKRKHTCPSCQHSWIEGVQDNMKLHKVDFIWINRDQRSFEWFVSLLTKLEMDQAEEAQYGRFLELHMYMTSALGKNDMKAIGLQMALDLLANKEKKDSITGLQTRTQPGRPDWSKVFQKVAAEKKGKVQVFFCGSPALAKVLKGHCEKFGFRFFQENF

NADPH oxidase 4 (Homo sapiens), sequence (Q9NPH5 whole entry, looked up): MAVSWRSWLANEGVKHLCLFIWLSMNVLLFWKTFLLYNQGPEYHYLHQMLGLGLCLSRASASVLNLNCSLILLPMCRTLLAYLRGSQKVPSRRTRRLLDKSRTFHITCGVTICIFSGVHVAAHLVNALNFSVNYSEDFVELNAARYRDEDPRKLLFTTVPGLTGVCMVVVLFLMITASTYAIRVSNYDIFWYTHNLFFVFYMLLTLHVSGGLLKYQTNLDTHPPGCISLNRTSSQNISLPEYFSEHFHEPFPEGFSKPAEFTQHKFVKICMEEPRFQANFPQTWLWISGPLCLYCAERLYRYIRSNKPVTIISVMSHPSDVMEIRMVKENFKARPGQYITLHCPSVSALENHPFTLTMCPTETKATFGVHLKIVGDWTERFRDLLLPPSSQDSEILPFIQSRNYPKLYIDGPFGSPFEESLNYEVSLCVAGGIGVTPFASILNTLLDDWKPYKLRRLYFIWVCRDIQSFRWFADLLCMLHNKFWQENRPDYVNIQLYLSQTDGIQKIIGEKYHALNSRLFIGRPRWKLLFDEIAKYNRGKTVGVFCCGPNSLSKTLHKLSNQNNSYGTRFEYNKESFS
NADPH oxidase 2 (Homo sapiens), sequence (P04839 whole entry, looked up): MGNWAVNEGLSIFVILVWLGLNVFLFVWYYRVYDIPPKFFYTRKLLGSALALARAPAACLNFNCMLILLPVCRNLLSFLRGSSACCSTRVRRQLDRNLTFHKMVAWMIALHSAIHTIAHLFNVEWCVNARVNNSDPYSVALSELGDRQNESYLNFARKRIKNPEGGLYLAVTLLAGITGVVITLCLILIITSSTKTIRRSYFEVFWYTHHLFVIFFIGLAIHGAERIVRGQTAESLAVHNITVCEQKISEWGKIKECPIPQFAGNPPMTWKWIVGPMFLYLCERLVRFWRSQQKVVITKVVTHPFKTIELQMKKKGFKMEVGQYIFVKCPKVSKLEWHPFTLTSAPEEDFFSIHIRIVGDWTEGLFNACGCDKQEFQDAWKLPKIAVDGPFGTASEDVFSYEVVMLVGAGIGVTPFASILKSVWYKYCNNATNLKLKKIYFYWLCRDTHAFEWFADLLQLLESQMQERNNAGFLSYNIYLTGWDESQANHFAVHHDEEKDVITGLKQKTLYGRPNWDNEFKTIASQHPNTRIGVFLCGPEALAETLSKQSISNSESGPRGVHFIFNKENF
Streptavidin (Streptomyces avidinii), sequence (P22629 whole entry, looked up): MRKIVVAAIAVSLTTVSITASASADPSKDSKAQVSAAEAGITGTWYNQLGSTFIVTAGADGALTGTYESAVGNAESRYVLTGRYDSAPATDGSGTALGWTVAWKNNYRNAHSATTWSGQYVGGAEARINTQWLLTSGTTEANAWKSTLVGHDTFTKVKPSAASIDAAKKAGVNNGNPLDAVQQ
Torsin-1A (Homo sapiens), sequence (O14656 whole entry, looked up): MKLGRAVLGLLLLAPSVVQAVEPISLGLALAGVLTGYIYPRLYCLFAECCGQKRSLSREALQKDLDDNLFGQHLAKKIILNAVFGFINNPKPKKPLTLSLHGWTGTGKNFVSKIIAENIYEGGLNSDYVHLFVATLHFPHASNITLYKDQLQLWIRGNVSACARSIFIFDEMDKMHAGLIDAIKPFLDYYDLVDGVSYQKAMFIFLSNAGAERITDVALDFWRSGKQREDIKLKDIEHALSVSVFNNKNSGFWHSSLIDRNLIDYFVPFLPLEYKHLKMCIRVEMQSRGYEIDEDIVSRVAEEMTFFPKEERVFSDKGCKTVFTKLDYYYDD

Structure (SMILES) | composite z-score [1] | z-score [2] | z-score [3] | z-score [4] | z-score [5] | composite z-score [6] | composite z-score [7] | composite z-score [8] | composite z-score [9] | composite z-score [10] | z-score [11] | composite z-score [12] | z-score [13] | z-score [14] | z-score [15] | z-score [16] | z-score [17] | z-score [18] | z-score [19] | z-score [20]
Cc1ccc(S[C@]2(C(=O)NCC(F)(F)F)CC(=O)N(Cc3ccccc3C(F)(F)F)[C@@H]2c2ccc(CO)cc2)cc1 | -0.186 | 0.518 (inactive) | 0.0205 (inactive) | -0.349 (inactive) | -0.163 (inactive) | -1 | -0.179 | -1.23 | 0.0748 | -0.972 | -0.262 (inactive) | 0.007 | 1.4 (inactive) | -0.107 (inactive) | -0.142 (inactive) | 0.135 (inactive) | -0.0621 | -2.02 (inactive) | 0.426 (inactive) | -0.0735
O=C(O)[C@H](Cc1ccccc1)n1cc(C2(O)CCCCC2)nn1 | 0.0358 | 0.316 (inactive) | 0.552 (inactive) | 0.367 (inactive) | 0.317 (inactive) | -0.338 | -0.0221 | 0.221 | 0.327 | -0.0164 | -0.976 (inactive) | 0.592 | 0.0438 (inactive) | -0.879 (inactive) | -0.472 (inactive) | -0.281 (inactive) | 0.347 | 1.01 (inactive) | 0.715 (inactive) | 0.31
CC(=O)NCCCC[C@@H]1NC(=O)[C@H]2C[C@@H](C(=O)NCCCCCCNC(=O)CS)[C@@H](c3cccc(OCCO)c3)N2C1=O | 0.538 | 0.348 (inactive) | -0.286 (inactive) | -0.813 (inactive) | -0.78 (inactive) | -0.64 | -0.0448 | 1.43 | 1.22 | 1.32 | -0.337 (inactive) | -0.101 | 3.07 (inactive) | 0.858 (inactive) | 1.18 (inactive) | 0.448 (inactive) | -0.754 | 1.6 (inactive) | -0.667 (inactive) | 0.443
C=C(CCCC)/C(=C/C[C@@H](OC(C)=O)c1ccc(CO)o1)c1cnc2ccccc2c1 | 0.401 | -0.257 (inactive) | -0.134 (inactive) | 2.76 (inactive) | 0.128 (inactive) | 0.843 | 0.0536 | 1.18 | 1.13 | 1.39 | 0.105 (inactive) | 0.0077 | 9.2 (active) | 1.25 (inactive) | 2.11 (inactive) | 0.406 (inactive) | 0.509 | -0.383 (inactive) | -0.837 (inactive) | -0.426
COC(=O)[C@@]1(Cc2ccc(F)cc2)[C@H]2c3cc(C(=O)N(C)C)n(CCc4ccc(O)c(O)c4)c3C[C@H]2CN1C(=O)c1ccccc1 | 0.643 | 0.395 (inactive) | -0.0598 (inactive) | 0.387 (inactive) | 1.4 (inactive) | 0.365 | 0.528 | 0.411 | 0.92 | -1.67 | -0.81 (inactive) | 0.162 | 0.183 (inactive) | 0.194 (inactive) | 0.248 (inactive) | 0.494 (inactive) | 0.407 | -0.168 (inactive) | -1.31 (inactive) | -0.966
COC(=O)[C@@]1(Cc2ccc(OC)cc2)[C@H]2c3cc(C(=O)N(C)C)[nH]c3C[C@H]2CN1C(=O)c1ccccc1 | 0.117 | 0.244 (inactive) | 0.857 (inactive) | 0.383 (inactive) | -0.289 (inactive) | 0.226 | -0.0645 | -0.209 | -0.369 | -0.814 | -0.439 (inactive) | -0.0969 | 5.74 (inactive) | 0.806 (inactive) | 0.395 (inactive) | 0.764 (inactive) | -0.38 | 0.371 (inactive) | 0.602 (inactive) | -1.58
CC(C)C[C@H]1NC(=O)C([C@@H](C)OCc2ccccc2)NC(=O)[C@@]23C(=O)N[C@@H](Cc4ccccc4)C2[C@H](C)[C@@]2(C)O[C@H]2C3/C=C/C/C=C\CNC1=O (stereo not given in full) | 0.0872 | -1.63 (inactive) | 0.727 (inactive) | 0.839 (inactive) | -0.566 (inactive) | 0.0874 | 0.242 | -0.125 | 0.519 | 1.62 | -0.629 (inactive) | 0.0361 | 1.44 (inactive) | -0.387 (inactive) | -0.0195 (inactive) | 0.0591 (inactive) | 0.298 | 0.569 (inactive) | 0.742 (inactive) | -2.51
CN1C(=O)C2C(C1=O)C1C=C(c3ccc(CO)cc3)C2C(C2CC2)N1C (stereo not given) | -0.283 | -0.131 (inactive) | 0.178 (inactive) | -0.219 (inactive) | 0.173 (inactive) | -0.095 | -0.128 | 0.508 | 0.286 | -0.605 | 0.235 (inactive) | -0.177 | 0.773 (inactive) | 0.892 (inactive) | 0.472 (inactive) | 0.184 (inactive) | 0.691 | -1.19 (inactive) | -0.394 (inactive) | 0.163
